# Where “and” joins values, the source holds several entries; their conditions need not be identical. Identical values can stand only once. Results filed as inconclusive are left out. A call without a number means that no potency is given here. Calls of active or inactive are those of the source. The call rests on the fitted dose curve; in most records, active means well fitted inhibition curve with a large enough effect; inconclusive means small, poorly fitted or top-dose-only effect; inactive means no such curve, though single readings can be large or run the other way.
# Assay: qHTS for Inhibitors of the Aldehyde Dehydrogenase Family (ALDH1A2, ALDH1A3, ALDH2, ALDH3A1) (AID 2061307); further: nearly all actives have a fitted effect of over 50% in size; on potency: test system not described further here
# Conditions: ALDH inhibition qHTS; series mostly up to 50.3 µM
# Potency means the concentration at half of the fitted maximal effect.
row,Structure (SMILES),Potency
1,O=C(Nc1ccc(C(=O)N2CCCC2)cc1)c1cccc(Cl)c1,inactive
2,Cc1ccc2c(c1)/C(=C\C(=O)c1cccs1)C(=O)N2,inactive
3,O=C(Nc1ccc2oc(-c3cccnc3)nc2c1)c1ccc(-c2ccccc2)o1,inactive
4,O=C(N/N=C/c1ccc(Br)o1)c1ccccc1,inactive
5,COc1ccc(OC)c(-n2c3c(cc(-c4nnn(-c5ccc(Cl)cc5)n4)c2=O)C(=O)CC(C)(C)C3)c1,5.04 µM (active)
6,CCN1CCC(N(CCc2ccccc2)Cc2ccccc2)CC1,inactive
7,CN1CCN(c2ccc3ncc(Nc4ccc(Cl)c(C(F)(F)F)c4)n3n2)CC1,28.2 µM (active)
8,O=C1C(=O)N(Cc2ccccc2)c2ccccc21,1.79 µM (active)
9,COc1ccc(C2Nc3c(OC)ccc(OC)c3C(=O)N2Cc2ccccc2)cc1COc1ccc(NC(C)=O)cc1 (stereo not given),2.83 µM (active)
10,CCc1ccc(CSc2nccn2-c2ccccc2)cc1,inactive
11,Cc1cccc(Nc2nc(-c3ccccc3)c3cc(Cl)ccc3n2)c1,12.6 µM (active)
12,COc1ccc(NC(=S)N=Nc2c(O)[nH]c3ccccc23)cc1,inactive
13,CC(Sc1nc2c(cnn2C2COC2)c(=O)n1-c1ccccc1)c1ccccc1 (stereo not given),inactive
14,O=[N+]([O-])c1cccnc1S(=O)(=O)c1ccccc1,inactive
15,N#Cc1cccc(NC(=O)c2cc3c(s2)-c2ccc(Cl)cc2SC3)c1,inactive
16,CC(=O)N1CCC(Nc2ncnc3scc(-c4ccccc4)c23)CC1,6.31 µM (active)
17,NC(=O)Nc1ccc(CNC(=O)C2Cc3ccccc3O2)cc1 (stereo not given),inactive
18,O=C(O)c1ccc(-n2[nH]c(-c3ccccc3)cc2=O)cc1,8.91 µM (active)
19,COc1cc2nc(N3CCN(C)CC3)nc(N)c2cc1OC,inactive
20,O=C(Nc1nncs1)c1ccn(-c2ccc(F)cc2)n1,inactive

row,Structure (SMILES),Potency
1,Cc1ccc(S(=O)(=O)Nc2ccc(O)c3ccccc23)c(C)c1,14.2 µM (active)
2,O=C(Nc1cccc(S(=O)(=O)N2CCOCC2)c1)c1cc(-c2cccnc2)nc2ccccc12,inactive
3,CC(C)CCn1c(O)c(N=NC(=O)c2cccnc2)c2ccccc21,inactive
4,CC(C)Oc1ccc(-c2nc(C(=O)Nc3ncn[nH]3)cs2)cc1,3.55 µM (active)
5,Cc1nc(SCCc2nc3ccccc3[nH]2)c2oc3ccccc3c2n1,inactive
6,Cc1occc1C(=O)N1CCc2cc(-c3nc(NC(=O)Cc4ccc5c(c4)OCO5)sc3C)ccc21,7.08 µM (active)
7,CCOc1ccc(NCC(=O)Nc2ccc(Cl)cc2C)cc1,2.25 µM (active) and 7.94 µM (active)
8,Cc1ccc(NC(=O)c2cc(-c3cccs3)on2)cc1C,inactive
9,CCCCn1cnc2cc(NCc3ccc(OCC)cc3)ccc21,5.04 µM (active)
10,O=C(c1cnc(N2CCCCC2)c2ccccc12)N1CCN(c2ccccc2)CC1,inactive
11,Cc1ccc(NC(=O)c2nc3nc(C)cc(C)n3n2)c(F)c1,inactive
12,O=C(NC1CCCN(Cc2ccccc2)C1)c1ccc(-c2cccc([N+](=O)[O-])c2)o1 (stereo not given),14.1 µM (active)
13,C=CCOc1c(Cl)cc(CNc2ccc(N(C)C)cc2)cc1OC,0.449 µM (active)
14,O=C(Cn1nc2c(cc1=O)CCCC2)Nc1nc(-c2ccc3c(c2)OCO3)cs1,inactive
15,CCOc1ccccc1-n1c(CN2CCN(C(=O)c3ccco3)CC2)nc2cc(OC)c(OC)cc2c1=O,inactive
16,CC(=O)c1c(C)n(-c2ccccc2)c2ccc(O)cc12,0.798 µM (active)
17,CCN(CC)S(=O)(=O)c1ccc(NC(=O)c2ccc(CN3CCc4ccccc4C3)cc2)cc1,inactive
18,O=C(CSc1nnc(-c2ccncc2)o1)Nc1ccc2c(c1)OCCO2,inactive
19,O=C(Nc1cccc(Oc2ncccn2)c1)c1cccc(C(F)(F)F)c1,inactive
20,O=C(NCc1ccc(F)cc1)c1nc(-c2ccc(F)cc2)c2ccccn12,inactive
